Source: PMC5540273 (PLoS ONE, 2017)

How the values were obtained:
Settings in all cases: concentration: 1 μM, replicates: in singlicate; n = 1
PHKG1 = system: PHKG1
PHKG2 = system: PHKG2
PIK3C2B = system: PIK3C2B
PIK3C2G = system: PIK3C2G
PIK3CA = system: PIK3CA
PIK3CB = system: PIK3CB
PIK3CD = system: PIK3CD
PIK3CG = system: PIK3CG
PIK4CB = system: T1, PIK4CB
T1 construct: gene PI4KB

PIKFYVE = system: PIKFYVE
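Further: KINOMEscan kinase panel screen.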

Structure (SMILES) | %Inh (PHKG1) [%] | %Inh (PHKG2) [%] | %Inh (PIK3C2B) [%] | %Inh (PIK3C2G) [%] | %Inh (PIK3CA) [%] | %Inh (PIK3CB) [%] | %Inh (PIK3CD) [%] | %Inh (PIK3CG) [%] | %Inh (PIK4CB) [%] | %Inh (PIKFYVE) [%]
COc1cccc(-c2cc(-c3c[nH]nc3-c3ccccn3)ccn2)c1 [GW680338] | 2 | 10 | 7 | 11 | 4 | 3 | 0 | 9 | 0 | 0
Cn1cncc1-c1ccc2ncnc(Nc3ccc(OCc4ccccc4)cc3)c2c1 [GW320571] | 5 | 1 | 61 | 57 | 0 | 0 | 7 | 6 | 0 | 0
O=c1cc(N2CCOCC2)nc2n(Cc3cccc(Cl)c3Cl)ccn12 [GSK2286295] | 0 | 19 | 22 | 0 | 20 | 98.7 | 89 | 50 | 0 | 0
Cc1ccc(NC(=O)Nc2cc(C(C)(C)C)nn2-c2ccccc2)cc1 [GSK1014915] | 4 | 0 | 0 | 0 | 0 | 0 | 0 | 0 | 4 | 0
O=S(=O)(c1ccc(-c2ccnc3[nH]ccc23)cc1)N1CCCC1 [GSK846226] | 0 | 10 | 3 | 0 | 8 | 0 | 0 | 14 | 23 | 0
Cc1cccc(-c2nc(C)cc(Nc3ccncc3)n2)n1 [GSK257997] | 0 | 7 | 0 | 0 | 3 | 0 | 0 | 5 | 0 | 27
Cc1cc(-c2ccc3c(c2)CC[C@@H](N[C@@H](C)c2ccccc2)C3)cnc1N.Cl [GW412617] | 21 | 3 | 0 | 0 | 1 | 0 | 0 | 0 | 1 | 0
Fc1cc(Cl)ccc1Nc1ccnc2cc(-c3ccc(CN4CCCCC4)o3)ccc12 [GW560116] | 0 | 0 | 0 | 0 | 0 | 0 | 0 | 0 | 0 | 0
Cc1ccc(C(=O)Nc2ccc(Nc3ccnc4cc(-c5ccccn5)ccc34)cc2O)cc1.Cl [GW440146] | 0 | 0 | 0 | 0 | 0 | 0 | 100 | 0 | 0 | 4
COc1ccc(Nc2nccc(NCCNC(=O)Nc3ccccc3F)n2)cc1 [GSK1379901] | 0 | 0 | 0 | 0 | 0 | 0 | 0 | 0 | 11 | 0
O=C(Nc1n[nH]c2nc(-c3nccs3)c(Br)cc12)C1CCCC1 [SB-742609] | 0 | 0 | 0 | 0 | 0 | 0 | 0 | 0 | 0 | 0
Cn1ccc2ncnc(Oc3cccc(C(=O)Nc4ccccc4)c3)c21 | 0 | 0 | 0 | 0 | 0 | 15 | 27 | 0 | 2 | 10
Cc1c(O)cccc1Nc1ccnc2ccc(C(F)(F)F)cc12.Cl [GW466413] | 3 | 0 | 18 | 48 | 0 | 0 | 25 | 0 | 3 | 11
C[C@@H]1CCCCN1c1cc(-c2ccc3c(N)n[nH]c3c2)nc(N)n1 [GSK2258759] | 0 | 0 | 0 | 0 | 0 | 0 | 0 | 0 | 0 | 7
Cc1ccc(-c2cc(-c3c[nH]nc3-c3ccccn3)ccn2)cc1 [GW684088] | 0 | 27 | 0 | 1 | 2 | 8 | 1 | 4 | 2 | 30
O=C(Nc1ccc2c(c1)OCO2)NC1CCN(c2ccnc(Nc3ccc(F)cc3)n2)C1 (stereo not drawn) [GSK1379724] | 0 | 0 | 0 | 0 | 0 | 0 | 10 | 0 | 39 | 0
CCn1c(-c2cccnc2O)nc2cnccc21 [SB-736715] | 0 | 3 | 0 | 0 | 0 | 0 | 0 | 1 | 24 | 22
Cc1cccc(-c2nc(Nc3ccc4[nH]ncc4c3)c3ccccc3n2)n1 [GW857175] | 0 | 16 | 8 | 43 | 0 | 7 | 18 | 0 | 23 | 85
